Source: the supplement of paper PMC10498489
About 330 (14%) of roughly 2,300 compounds showed activity.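 How the source made its calls: active = median modified Z-score above 1.96; inactive = 1.96 or below.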 Not all results are given here.

Each molecule was assayed on HepG2 Srxn1-GFP reporter cells (+30 nM CDDO-Me) (assay: Srxn1-GFP intensity median modified Z-score relative to plate median; higher = stronger NRF2 / oxidative stress reporter activation, active = hit call of the paper). Conditions: 10 µM; exposure time: 24h.
Outline: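 The per-plate modified Z-score of GFP intensity, taken as a median across replicates, is what each value represents. Three replicate plates of HepG2 Srxn1-GFP BAC reporter cells were exposed for 24 h to an NRF2 activator at 30 nM combined with compound at 10 μM (≤0.1% DMSO). Cytoplasmic GFP per cell was read from confocal images, excluding any with under 100 cells, and scaling used 1.4826 × median absolute deviation.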

Row | Structure (SMILES) | Srxn1-GFP intensity median modified Z-score
1 | C=C[C@@](C)(O)CCC1C(=C)C[C@H](O)C2C(C)(C)CCCC12C (stereo partly drawn) [euspeclibcmpd2065] | 0.497 (inactive)
2 | Nc1ccc2cc3ccc(N)cc3nc2c1 [euspeclibcmpd1172] | 35.6 (active)
3 | COc1ccc(CCN2CCC(N=c3[nH]c4ccccc4n3Cc3ccc(F)cc3)CC2)cc1 [euspeclibcmpd1296] | -0.744 (inactive)
4 | COc1cc2oc3cc(OC)c(OC)c(C=CC(C)C)c3c(=O)c2c(O)c1CC=C(C)C [euspeclibcmpd1769] | -0.34 (inactive)
5 | N=c1[nH]c(=NC2CC2)c2ncn(C3C=C[C@@H](CO)C3)c2[nH]1 (some centres undefined) [euspeclibcmpd479] | -0.254 (inactive)
6 | CC(C)(C)O[C@H]1C[C@@H](O)C1 | 1.93 (inactive)
7 | COc1cc2[nH]c(N(C)CCCNC(=O)C3CCCO3)nc(=N)c2cc1OC (centres undefined) [euspeclibcmpd2275] | -0.081 (inactive)
8 | CC1=C(/C=C/C(C)=C/C=C/C(C)=C/C=C/C=C(C)/C=C/C=C(C)/C=C/C2=C(C)C(=O)CCC2(C)C)C(C)(C)CCC1=O [euspeclibcmpd1669] | -0.405 (inactive)
9 | Nc1ccc(S(=O)(=O)N=c2ccc(Cl)n[nH]2)cc1 [euspeclibcmpd398] | -0.684 (inactive)
10 | COc1ccc(-c2coc3cc(O)cc(O)c3c2=O)cc1 [euspeclibcmpd1972] | -0.252 (inactive)
11 | CON [euspeclibcmpd1358] | -0.128 (inactive)
12 | NC(=O)c1ncn(C2O[C@H](CO)[C@@H](O)[C@H]2O)c1N (some centres undefined) [euspeclibcmpd855] | 0.445 (inactive)
13 | Cc1c(S(=O)(=O)O)oc2c1C(=O)C(=O)c1c-2ccc2c1CCCC2(C)C [euspeclibcmpd2216] | 0 (inactive)
14 | C[N+](C)(C)CCOP(=O)(O)OP(=O)(O)OC[C@H]1OC(n2ccc(=N)[nH]c2=O)[C@H](O)[C@@H]1O (some centres undefined) [euspeclibcmpd812] | -0.665 (inactive)
15 | CC(=O)O[C@@]12CO[C@@H]1C[C@H](O)[C@@]1(C)C(=O)C(=O)C3C(C)[C@@H](OC(=O)[C@@H](O)[C@@H](NC(=O)OC(C)(C)C)c4ccccc4)C[C@@](O)([C@@H](OC(=O)c4ccccc4)C12)C3(C)C (some centres undefined) [euspeclibcmpd1130] | 1.49 (inactive)
16 | CC1(C)SC2C(NC(=O)C(C(=O)O)c3ccccc3)C(=O)N2C1C(=O)O (centres undefined) [euspeclibcmpd2333] | 0.114 (inactive)
17 | CC(C)=CCC/C(C)=C/CC/C(C)=C/CO [euspeclibcmpd2192] | 1.35 (inactive)
18 | CC(=O)N[C@H]1[C@H]([C@H](O)[C@H](O)CO)O[C@](O)(C(=O)O)C[C@@H]1O [euspeclibcmpd2223] | -0.0326 (inactive)
19 | COc1ccc2c(=O)c(OC)c(-c3ccccc3)oc2c1 [euspeclibcmpd1977] | 0.483 (inactive)
20 | CCC1CS/C(=N\c2ccc(Cl)c(Cl)c2)N1C(=O)CC1CC2CCC1C2 (centres undefined) | 1.31 (inactive)
21 | N=c1[nH]c(=O)c2ncn(COCCO)c2[nH]1 [euspeclibcmpd586] | 0.00752 (inactive)
22 | CC(=O)O[C@]1(C(C)=O)CCC2C3CC(C)=C4CC(=O)CC[C@]4(C)C3CC[C@@]21C (some centres undefined) [euspeclibcmpd178] | -0.198 (inactive)

Row | Structure (SMILES) | Srxn1-GFP intensity median modified Z-score
23 | O=C(O)c1cc(=O)[nH]c(=O)[nH]1 [euspeclibcmpd1192] | -0.551 (inactive)
24 | COc1c(C/C=C(\C)CCC(=O)OCCN2CCOCC2)c(O)c2c(O)occ2c1C [euspeclibcmpd688] | 5.22 (active)
25 | C[C@H](CCC(=O)O)[C@H]1CCC2C3C(=O)CC4CC(=O)CC[C@]4(C)C3CC(=O)[C@@]21C (some centres undefined) [euspeclibcmpd2057] | -0.197 (inactive)
26 | Cc1cc(O)c(C)c(O)c1C(=O)O [euspeclibcmpd2002] | -0.247 (inactive)
27 | S=c1[nH]cnc2[nH]cnc12 [euspeclibcmpd183] | 59.5 (active)
28 | CC1CC(=O)NN=C1c1ccc(NN=C(C#N)C#N)cc1 (centres undefined) [euspeclibcmpd481] | 0.356 (inactive)
29 | C[C@]12CCC3c4ccc(OS(=O)(=O)O)cc4CCC3C1CC[C@H]2O (some centres undefined) [euspeclibcmpd2359] | 0.435 (inactive)
30 | Cc1cc(=O)oc2cc(O)ccc12 [euspeclibcmpd929] | 0.128 (inactive)
31 | Cc1cc(C)[nH]c(=NS(=O)(=O)c2ccc(N)cc2)n1 [euspeclibcmpd276] | -0.664 (inactive)
32 | Nc1ccc(NC(=O)c2cc(Cl)ccc2O)c(Cl)c1 | 1.83 (inactive)
33 | Oc1cccc2cc3cccc(O)c3c(O)c12 [euspeclibcmpd25] | -0.419 (inactive)
34 | CC(CN(C)C)CN1c2ccccc2Sc2ccccc21 (stereo not drawn) [euspeclibcmpd308] | -0.246 (inactive)
35 | CC1O[C@@H](Oc2c(-c3ccc(O)c(O)c3)oc3cc(O)cc(O)c3c2=O)[C@H](O)[C@H](O)[C@H]1O (some centres undefined) [euspeclibcmpd1694] | -0.35 (inactive)
36 | O=C(NCCCCN1CCOCC1)c1ccc(F)cc1 | 0.352 (inactive)
37 | COc1ccc(C=CC(=O)c2cc(O)ccc2O)cc1 [euspeclibcmpd1400] | -0.058 (inactive)
38 | CN(C)CCOc1ccc(/C(=C(/CCCl)c2ccccc2)c2ccccc2)cc1 [euspeclibcmpd946] | 93.7 (active)
39 | COC(=O)C(C)=CCC12OC(C)(C)C3CC(=CC4C(=O)c5c(OC)c6c(c(CC=C(C)C)c5OC431)OC(C)(CCC=C(C)C)C=C6)C2=O (stereo not drawn) [euspeclibcmpd2284] | 55.9 (active)
40 | O=C(O)c1cc2cc(Cl)ccc2[nH]1 [euspeclibcmpd2020] | 1.97 (active)
41 | CC(C)NS(=O)(=O)C1CCN(C(=O)CCS(=O)(=O)C2CCCC2)C1 (centres undefined) | 1.14 (inactive)
42 | CC[C@@]1(O)CC(=O)c2c(cc3c(O)c4c(O)ccc(O)c4c(O)c3c2O)C1C(=O)OC (some centres undefined) [euspeclibcmpd1470] | 70.7 (active)
43 | CCN(CC)CCNc1ccc(CO)c2sc3ccccc3c(=O)c12 [euspeclibcmpd550] | 13.8 (active)
44 | CNC(CC(=O)O)C(=O)O (stereo not drawn) [euspeclibcmpd1746] | -0.42 (inactive)
